Results reported in PubChem BioAssay (EPA / NIEHS).
The source made the active and inactive calls. Rule for the calls: active = hit-call score of the fitted dose curve at least 0.9, where 1 is the maximum; inactive = score below 0.9.

How the values were obtained:
[1] = biological target: Transcription factor E2F1 (Homo sapiens) (UniProt Q01094); assay: ATG_E2F_CIS: Attagene CIS-FACTORIAL HepG2 Assay for human E2F Transcription Factor 1 (AID 2282935); details: HepG2 Attagene cis-reporter, E2F reporter RNA transcripts; actives raise or lower the signal
Summary of the method: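 HepG2 cells transiently transfected with multiplexed cis-element reporter units, dosed for 24 h. Reporter mRNA measured by RT-PCR, 6-FAM primer-extension labeling, HpaI digestion and capillary electrophoresis; bidirectional fit versus DMSO baseline.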

[2] = ATG_E_Box_CIS: Attagene CIS-FACTORIAL HepG2 Assay for human Enhancer Box (E-box) (AID 2282936); details: HepG2 E-box cis-reporter transcription, actives raise or lower the signal
Summary of the method: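 HepG2 cells transiently transfected with multiplexed cis-element reporter units sensing endogenous transcription factor activity; 24 h compound exposure. Reporter mRNA measured by RT-PCR, 6-FAM primer extension, HpaI digestion and capillary electrophoresis; bidirectional fit versus DMSO.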

[3] = ATG_M_61_CIS: Attagene CIS-FACTORIAL HepG2 Assay for M61 Transcription Factor (Internal Marker) (AID 2282937); details: HepG2 Attagene CIS-FACTORIAL M61 internal marker reporter; actives raise or lower the signal
Summary of the method: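 HepG2 cells transiently transfected with multiplexed cis-promoter reporter units reporting endogenous transcription factor activity, measured 24 h after dosing. Reporter mRNA quantified by RT-PCR and capillary electrophoresis; bidirectional fit against DMSO baseline.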

[4] = ATG_EGR_CIS: Attagene CIS-FACTORIAL HepG2 Assay for human Early Growth Response 1 (EGR1) (AID 2282938); details: HepG2 Attagene CIS-FACTORIAL EGR reporter mRNA; actives raise or lower the signal
Summary of the method: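 HepG2 cells transiently transfected with cis-element-driven multiplexed reporter units, dosed for 24 h. EGR1-element reporter mRNA quantified by RT-PCR, 6-FAM labelling, HpaI digestion and capillary electrophoresis; bidirectional fit versus DMSO.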

[5] = ATG_M_19_CIS: Attagene CIS-FACTORIAL HepG2 Assay for M19 Transcription Factor (Internal Marker) (AID 2282939); details: HepG2 Attagene CIS-FACTORIAL M19 internal marker reporter; actives raise or lower the signal
Summary of the method: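 Chemical-treated HepG2 (24 h) with MRTU constructs; reporter transcripts detected by fluorescent RT-PCR fragment analysis on capillary electrophoresis. Internal background marker, DMSO as baseline.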

[6] = ATG_ERE_CIS: Attagene CIS-FACTORIAL HepG2 Assay for Estrogen Response Element (ERE) (AID 2282940); details: HepG2 ERE cis-reporter, Attagene RNA transcript; actives raise or lower the signal
Summary of the method: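 Human liver cells (HepG2) bearing transiently transfected, promoter-regulated reporter units were exposed 24 h. Reporter mRNA induction was detected by capillary electrophoresis of labelled RT-PCR products and fitted bidirectionally to DMSO.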

[7] = ATG_Ets_CIS: Attagene CIS-FACTORIAL HepG2 Assay for human Erythroblast Transformation Specific (ETS) (AID 2282941); details: HepG2 ETS cis-reporter transcription, actives raise or lower the signal
Summary of the method: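 Human HepG2 hepatoma cells were transiently transfected with promoter-driven reporter constructs and treated for 24 hours. Reporter transcripts were quantified by RT-PCR with fluorescent primer extension; bidirectional curve fitting used DMSO as reference.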

[8] = ATG_FoxO_CIS: Attagene CIS-FACTORIAL HepG2 Assay for human Forkhead box O (FoxO) (AID 2282943); details: HepG2 Attagene cis-reporter, FoxO element, mRNA; actives raise or lower the signal
Summary of the method: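 24 h chemical exposure, HepG2 with transient cis-MRTU transfection. RNA extraction, oligo(dT) RT, reporter-specific PCR, primer-extension labelling, HpaI digestion, CE fragment analysis; bidirectional fit, DMSO baseline.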

[9] = ATG_GATA_CIS: Attagene CIS-FACTORIAL HepG2 Assay for human GATA Binding Protein (AID 2282944); details: HepG2 GATA cis-element reporter, Attagene multiplex mRNA; actives raise or lower the signal
Summary of the method: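 Transfected cis-reporter HepG2 cells were treated with chemicals for 24 hours. Total RNA was then converted to cDNA, amplified with reporter-specific primers and analysed by fluorescent capillary electrophoresis, using DMSO-treated wells as baseline.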

[10] = biological target: Hepatocyte nuclear factor 3-beta (Homo sapiens) (UniProt Q9Y261); assay: ATG_FoxA2_CIS: Attagene CIS-FACTORIAL HepG2 Assay for human Forkhead box A2 (FOXA2) (AID 2282942); details: HepG2 cis-reporter transcription factor activity, 24 h; actives raise or lower the signal
Summary of the method: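 HepG2 transiently transfected with a multiplexed cis-promoter reporter library read endogenous FOXA2 activity. After 24 h compound exposure, reporter mRNA was quantified by RT-PCR, HpaI digestion and capillary electrophoresis. Bidirectional fit against DMSO.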

Measured: AC50

Sequence of Transcription factor E2F1 (Homo sapiens) (Q01094 whole entry, looked up): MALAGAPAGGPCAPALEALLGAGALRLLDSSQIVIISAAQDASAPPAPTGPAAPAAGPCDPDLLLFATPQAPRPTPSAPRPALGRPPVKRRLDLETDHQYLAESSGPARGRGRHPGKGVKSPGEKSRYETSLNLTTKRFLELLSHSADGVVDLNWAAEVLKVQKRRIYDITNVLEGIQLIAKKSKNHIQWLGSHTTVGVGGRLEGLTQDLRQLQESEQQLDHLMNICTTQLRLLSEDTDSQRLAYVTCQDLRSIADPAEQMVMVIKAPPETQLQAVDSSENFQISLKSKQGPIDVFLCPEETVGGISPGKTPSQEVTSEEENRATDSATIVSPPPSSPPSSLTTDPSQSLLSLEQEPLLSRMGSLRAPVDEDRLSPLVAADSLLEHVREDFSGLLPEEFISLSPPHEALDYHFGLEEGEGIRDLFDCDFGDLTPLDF
Sequence of Hepatocyte nuclear factor 3-beta (Homo sapiens) (Q9Y261 whole entry, looked up): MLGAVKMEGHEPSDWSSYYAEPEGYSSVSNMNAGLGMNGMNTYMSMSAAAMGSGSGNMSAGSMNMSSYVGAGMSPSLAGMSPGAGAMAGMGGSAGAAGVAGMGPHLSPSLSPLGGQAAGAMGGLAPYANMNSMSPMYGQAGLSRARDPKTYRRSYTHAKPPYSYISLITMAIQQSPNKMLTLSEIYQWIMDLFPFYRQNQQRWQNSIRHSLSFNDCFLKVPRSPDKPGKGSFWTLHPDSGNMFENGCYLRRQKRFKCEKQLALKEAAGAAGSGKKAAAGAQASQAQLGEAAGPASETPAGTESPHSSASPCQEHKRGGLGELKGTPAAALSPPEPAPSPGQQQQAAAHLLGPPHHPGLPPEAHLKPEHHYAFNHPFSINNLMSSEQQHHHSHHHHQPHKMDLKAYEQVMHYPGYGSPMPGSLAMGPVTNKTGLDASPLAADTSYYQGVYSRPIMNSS

C=CC(C)CCCC(C)(C)O (stereo not given)
inactive: [1] | [2] | [3] | [4] | [5] | [6] | [7] | [8] | [9]

O=c1cc[nH]cc1
inactive: [1] | [2] | [3] | [4] | [5] | [6] | [7] | [8] | [9]

COc1ccc(N)c(C)c1
inactive: [1] | [2] | [3] | [4] | [5] | [7] | [8] | [9]
active: [6] 25.5 µM

c1ccc(Sc2ccccc2)cc1
active: [6] 63.5 µM
inactive: [1] | [2] | [3] | [4] | [5] | [7] | [8] | [9]

CC=CC(=O)C1=C(C)C=CCC1(C)C
inactive: [1] | [2] | [3] | [4] | [5] | [6] | [7] | [10] | [8] | [9]

O=Cc1ccccc1O
inactive: [1] | [2] | [3] | [4] | [5] | [7] | [8] | [9]
active: [6] 25.2 µM

CCCCCCCCCCCCOCCOS(=O)(=O)O
inactive: [1] | [2] | [3] | [4] | [5] | [6] | [7] | [8] | [9]

CC(O)CNCC(C)O (stereo not given)
inactive: [1] | [2] | [3] | [4] | [5] | [6] | [7] | [10] | [8] | [9]

CCCC(O)C(CC)CO (stereo not given)
inactive: [1] | [2] | [3] | [4] | [5] | [6] | [7] | [8] | [9]

CCCCN(CCCC)CCCCCCN(CCCC)CCCC
inactive: [1] | [2] | [3] | [4] | [5] | [6] | [7] | [8]

CC/C=C\CCOC(C)OCC (stereo not given)
inactive: [1] | [2] | [3] | [4] | [5] | [6] | [7] | [8]

Cc1ccccc1S
active: [6] 20.5 µM | [8] 134 µM
inactive: [1] | [2] | [3] | [4] | [5] | [7]

C=C(C)CCCC(C)CCO (stereo not given)
inactive: [1] | [2] | [3] | [4] | [5] | [6] | [7] | [8] | [9]

CCC(C)(CCCC(C)C)OC(C)=O (stereo not given)
inactive: [1] | [2] | [3] | [4] | [5] | [6] | [7] | [8] | [9]

NS(=O)(=O)c1cc(C(=O)O)c(NCc2ccco2)cc1Cl
inactive: [1] | [2] | [3] | [4] | [5] | [6] | [7] | [8]

CC(=O)Oc1c(C)c(C)c2c(c1C)CC[C@@](C)(CCC[C@H](C)CCC[C@H](C)CCCC(C)C)O2
inactive: [1] | [2] | [3] | [4] | [5] | [6] | [7] | [8]

CC(C)N1C(=O)c2ccccc2C1=O
active: [6] 74.7 µM
inactive: [1] | [2] | [3] | [4] | [5] | [7] | [8] | [9]
